Experimental data: PubChem BioAssay AID686978 (National Center for Advancing Translational Sciences (NCATS), 2013)
Where “and” joins values, the source holds several entries; their conditions need not be identical. Equal values may be shown once. The whole screen tested about 420,000 compounds, of which about 64,000 (15%) were called active. Not shown: some 27% with an inconclusive outcome. The call rests on the fitted dose curve; in most records, active means well fitted inhibition curve with a large enough effect; inconclusive means small, poorly fitted or top-dose-only effect; inactive means flat fitted curve, though single readings scatter. The list is a sample of the results.

assay: qHTS for Inhibitors of human tyrosyl-DNA phosphodiesterase 1 (TDP1): qHTS in cells in absence of CPT; details: DT40 Tdp1-/- hTDP1 cells, no CPT, ATP luminescence, 48 h; activity change, negative = growth inhibition: at 46.2 µM (top of the series); further: nearly all actives have a fitted effect of over 55% in size
How it was run: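 Luminescent ATP content (CellTiter-Glo) served as the growth readout. Knockout chicken DT40 cells expressing human TDP1 were exposed to compounds without camptothecin for a minimum 48 hr at 37 °C.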
On the % scale 0 is the no-effect control and ±100 the full control effect; potency means the concentration at half of the fitted maximal effect.

Compound	activity change, negative = growth inhibition	Potency
Cc1ccc2nc3c(cc(C(=O)NC4CCCCC4)c(=N)n3C(C)C)c(=O)n2c1	-10.7% (inactive)	
CCC1=Nc2cc(C(=O)NCCCN3CCOCC3)ccc2Sc2ccc(Br)cc21		3.66 µM (active)
OC(C#CCN1CCOCC1)(c1ccccc1)C1CCCCC1 (stereo not given)	-19% (inactive)	
CCc1nc2ccc(C(=O)N3CCN(S(=O)(=O)CC)CC3)cn2c1N(C=O)CCC(C)C	-19.4% (inactive)	
COc1cc(/C=N/NC(=O)Cc2ccccc2)cc(OC)c1OC	-8.58% (inactive)	
Cc1nn(C(=O)c2c(F)cccc2F)c(C)c1S(=O)(=O)N1CCOCC1	1.73% (inactive)	
NC(=O)C1CCN(C(=O)COc2ccc3c4c(c(=O)oc3c2)CCC4)CC1	3.58% (inactive)	
Cc1ccc(NC(=O)CSc2nnc3[nH]c(=O)cc(C)n23)cc1Cl	2.16% (inactive)	
CC(=O)NC(=O)c1ccccc1O	-3.97% (inactive)	
CC(=O)N1N=C(c2ccncc2)OC1(Cc1ccccc1)Cc1ccccc1		8.2 µM (active)
CCOc1ccccc1C(=O)NC1(C(F)(F)F)C(=O)Nc2c1c(=O)[nH]c(=O)n2-c1ccc(F)cc1 (stereo not given)	-13% (inactive)	
Cc1ccc(-c2cc(=O)c3ccc(Cl)cc3[nH]2)cc1	-15.6% (inactive)	
Cc1cc(NC(=O)COc2ccccc2C#N)no1	14.4% (inactive)	
NC(=O)c1oc2ccccc2c1NC(=O)CS(=O)(=O)c1ccccc1	14.4% (inactive)	
NC(=O)c1ncn([C@@H]2O[C@H](CN=C3NS(=O)(=O)c4ccccc43)[C@@H](O)[C@H]2O)n1	2.67% (inactive)	
COC(=O)c1c(C(=O)OC)c2n(c1C)CCS2	-16.7% (inactive)	
CCc1ccc(NC(=O)CS(=O)CC(=O)NCCCc2ccccc2)cc1 (stereo not given)	-20% (inactive)	
COc1ccc(-c2nc(Cn3c(=O)cc(C)c4c(C)nn(-c5ccccc5)c43)c(C)o2)c(OC)c1		20.6 µM (active)
CC1(C)CC(=O)c2cc(C(=O)NCc3ccccc3)c(=O)[nH]c2C1	-21.1% (inactive)	
Cc1ccc(CNC(=O)CCNS(=O)(=O)c2ccc(Br)s2)cc1	-15.4% (inactive)	
CCCNC(=O)NCc1ccc(N2CCCC2=O)cc1	-1.13% (inactive)	
CC(=O)C1=CCC(c2ccccc2)N(S(=O)(=O)c2ccc(C)cc2)C1 (stereo not given)		23.1 µM (active)
CCOC(=O)C1=C(CSc2nccn2C)NC(=O)NC1c1ccc(OC)cc1 (stereo not given)	-27.7% (inactive)	
CCC(c1nnnn1C1CCCC1)N(Cc1cccs1)Cc1cc2cccc(C)c2[nH]c1=O (stereo not given)		18.4 µM (active)
Cc1ccc(C(=O)N/N=C\c2cc(Br)c(Br)o2)cn1		16.4 µM (active)
COc1ccc(CN(C)C(=O)Cc2c[nH]c3ccccc23)c(OC)c1OC	-23.1% (inactive)	
CSCC[C@H](NC(=O)CCCn1nnc2ccccc2c1=O)C(=O)O	2.85% (inactive)	

Compound	activity change, negative = growth inhibition	Potency
O=C(NC12CC3CC(CC(C3)C1)C2)N1CCCC(CO)C1 (stereo not given)	-5.39% (inactive)	
Cc1cc(C(=O)CCl)c(C)n1CC1COc2ccccc2O1 (stereo not given)		2.59 µM (active)
Fc1ccccc1CCNc1nnnn1-c1ccccc1	-15.3% (inactive)	
CCCn1c(N)c(C(=O)CSc2nnc(Cc3cccs3)n2C2CC2)c(=O)[nH]c1=O	-20.6% (inactive)	
Cc1ccnc(NC(=O)c2ccc(Cl)c([N+](=O)[O-])c2)c1	-16.4% (inactive)	
CCOC(=O)N1CCN(CCC(=O)Nc2ccccc2)CC1	-12.8% (inactive)	
CC1(C)CC(N2CCN(C(c3ccccc3)c3ccccc3)CC2)=CC(=[N+]2CCCCC2)C1		0.164 µM (active)
O=C(Nc1cccc(C(F)(F)F)c1)c1ccc(N2CCNCC2)c([N+](=O)[O-])c1		18.4 µM (active)
NC(=O)Cn1nc([N+](=O)[O-])nc1Oc1ccc(Br)cc1	11.7% (inactive)	
Nc1nc2c(ncn2[C@@H]2O[C@H](CNS(=O)(=O)N3CCc4ccccc4C3)[C@@H](O)[C@H]2O)c(=O)[nH]1	11.3% (inactive)	
O=C(O)Cc1ccc(NC(=O)c2cccs2)cc1	-24.9% (inactive)	
COc1ccc(-n2cc(CNC3CCOCC3)c(-c3cccc(F)c3)n2)cc1		20.6 µM (active)
CCOc1ccc(C(=O)N(Cc2ccc(N(C)C)cc2)C2CCS(=O)(=O)C2)cc1 (stereo not given)	-14.1% (inactive)	
CC1CCCCC1NC(=O)CSc1nnc(-c2ccncc2)n1CCCN(C)C (stereo not given)	-2.07% (inactive)	
Clc1ccc(-c2cc(COc3ccccc3)no2)cc1Cl	-3.75% (inactive)	
O=C(Nc1ccccc1Cl)NC1(C(=O)N2CCOCC2)CCCCC1	-7.24% (inactive)	
CCCCc1nnc(NC(=O)CS(=O)(=O)Cc2ccccc2)s1	-15.5% (inactive)	
O=S(=O)(NCc1ccccc1Cl)c1cnc[nH]1	-0.134% (inactive)	
O=S(=O)(NC1CCCC1)c1ccc(-n2cnnn2)cc1	-14.2% (inactive)	
O=C(Nc1ccc(Br)cn1)c1ccc([N+](=O)[O-])o1		5.17 µM (active)
CC(C)(C)OC(=O)NC(Cc1ccccc1)C(=O)NC(CSC1CCCCO1)C(=O)NN (stereo not given)	0.0689% (inactive)	
S=C(NCCC1=CCCCC1)Nc1ccccc1		23.1 µM (active)
COc1cc(C(=O)NCCS(=O)(=O)N2CCN(c3ccccc3)CC2)cc(OC)c1OC		20.6 µM (active)
COC(=O)c1ccc(N2CCOCC2)c(NC(=O)c2ccc(Br)o2)c1		inactive
CC1CCCCN1C(=O)CCS(=O)(=O)Cc1ccccc1 (stereo not given)	-3.87% (inactive)	
CCCc1nnc(NC(=O)CCC(=O)NC2CC2)s1	6.31% (inactive)	
Cc1ccc(C(=O)NNC(=O)c2ccncc2)cc1S(=O)(=O)N1CCCCC1	-17% (inactive)	

Compound	activity change, negative = growth inhibition	Potency
CCCN1CCc2nc(N3CCN(C)CC3)ncc2C1	-13.9% (inactive)	
Nn1c(SCc2ccccc2)nnc1C1CCCCC1	-9.36% (inactive)	
O=C1C(C=NCC2CCCO2)=C(O)c2ccccc21 (stereo not given)	-16.7% (inactive)	
Cc1nc(SCC(=O)Nc2ccc(C(=O)O)cc2)n[nH]1	-3.23% (inactive)	
COc1ccc(NC(=O)c2cc(-c3ccc(C)cc3)on2)cc1	3.31% (inactive)	
Cc1cc2ccccc2n1CCNC(=O)c1ccc(F)cc1		18.4 µM (active)
COC(=O)c1ccc2nc(-c3ccccc3)c(Cc3ccc(OC)cc3C)n2c1		23.1 µM (active)
CC(C)C[C@H](NC(=O)Nc1cccc(C(F)(F)F)c1)C(=O)O	5.13% (inactive)	
CC(C)[C@H](NC(=O)N1CC(=O)Nc2ccccc21)C(=O)N[C@@H](Cc1c[nH]c2ccccc12)C(=O)O	0.876% (inactive)	
Oc1c(Cl)cc(Cl)c(Cl)c1Cc1c(O)c(Cl)cc(Cl)c1Cl		4.22 µM (active) and 23.1 µM (active) and 2.59 µM (active)
Cc1ccc(OCC(=O)OCc2cc(=O)n3nc(C4CC4)sc3n2)cc1C	0.484% (inactive)	
COc1ccc(/C=C/C(=O)Nc2cccnc2)cc1OC	-26.5% (inactive)	
O=C(NCc1cccc(CNC(=O)Nc2cccc(O)c2)c1)Nc1cccc(O)c1	-4.41% (inactive)	
O=C(Nc1cc(S(=O)(=O)N2CCOCC2)ccc1N1CCOCC1)c1c(F)cccc1Cl	-28.8% (inactive)	
CCn1ccnc1C[C@@H]1COc2ccccc2O1	-21.8% (inactive)	
CCNC(=S)N1CCN(CCN=CC2=C(O)CC(C)(C)CC2=O)CC1	0.937% (inactive)	
CCc1nc2ccc(C(=O)N(C)CCN(C)C)cn2c1N(CC)CCOC	-1.11% (inactive)	
CCOCCc1nn2c(=O)cc(CSCC(=O)Nc3cccc(C)c3C)nc2s1	-7.26% (inactive)	
Cc1ccc(C)c(Nc2nnc(-c3ccc(C)c(S(=O)(=O)N4CCCCC4)c3)c3ccccc23)c1		9.2 µM (active)
O=C(CN(Cc1ccccc1)C(=O)c1ccc2c(c1)OCCO2)NCc1ccc2c(c1)OCO2	-23.2% (inactive)	
Cc1cccc(CN2CCN(Cc3cnn(-c4ccccc4F)c3)CC2CCO)n1 (stereo not given)	-16% (inactive)	
CCOC(=O)C1CCN(c2ncnc3c2c(-c2ccccc2)cn3-c2cccc(C)c2)CC1		23.1 µM (active)
Cc1ccc(NC(=O)N2CCC(C(=O)NCc3ccc(F)cc3)CC2)cc1	-21.1% (inactive)	
CN1CCN(c2ncncc2-c2ccc(C(=O)N(C)C)cc2)CC1	2.5% (inactive)	
O=c1nc2s/c(=C\c3ccco3)c(=O)n2nc1Cc1ccccc1	-27.8% (inactive)	
CCOc1ccc(-c2ccc(SCC(=O)N3CCOCC3)nn2)cc1	2.68% (inactive)	
COC(=O)c1cc(NC(=O)c2cccnc2)ccc1N1CCOCC1	0.201% (inactive)	

Compound	activity change, negative = growth inhibition	Potency
CCn1c(SCC(=O)NNC(=O)c2ccc(OC)cc2)nnc1C(C)C		20.6 µM (active)
Cc1cccc(NC(=O)COc2ccccc2C)n1	-22.7% (inactive)	
Cc1ccc2c(c1)N(CCCC(=O)NCc1cccnc1)C(=O)CO2	1.85% (inactive)	
Cc1ccc(-n2nc(C)c(C(=O)O)c2-n2cccc2)cc1	-1.81% (inactive)	
Cc1nc(N2CCOCC2)c2c(C(=O)NCc3cccc(Cl)c3)c(C)oc2n1	-1.65% (inactive)	
Cc1ccc(OCC(=O)Nn2cnc3ccccc32)cc1	-10.1% (inactive)	
Cc1ccc(CCN2CC(C(=O)NCCc3ccccc3)CC2=O)cc1 (stereo not given)	-19.1% (inactive)	
CC(C)(CSc1nncn1/N=C/c1ccco1)NS(=O)(=O)c1ccc(Cl)cc1	-25.2% (inactive)	
O=C(NNC(=O)c1cccc(S(=O)(=O)Nc2ccc(Cl)cc2)c1)c1ccc(=O)[nH]c1	27.3% (inactive)	
O=C(CCS(=O)(=O)c1cccc2nonc12)NCCc1ccccc1Cl	-17.1% (inactive)	
NC(=O)CSc1oc(-c2cccs2)nc1S(=O)(=O)c1ccccc1	-1.42% (inactive)	
CCS(=O)(=O)c1ccc(-c2cccc(NC(=O)c3ccc(Br)o3)c2)nn1	-16.7% (inactive)	
Cn1c(=O)cc(SCC(=O)N2CCN(C(=O)c3ccco3)CC2)c2ccccc21	-1.28% (inactive)	
O=S(=O)(NC1CC1)c1ccc(F)c(F)c1	-10.3% (inactive)	
CCOC(=O)c1c(NC(=O)CNC2CCCc3ccccc32)sc(C(N)=O)c1C (stereo not given)		16.4 µM (active)
CCOC(=O)C1CCN(c2csc3ccc(C)cc3c2=O)CC1	-8.13% (inactive)	
Cc1ccc(CNC(=O)CSc2nnc3c(n2)[nH]c2ccc(F)cc23)cc1	4.95% (inactive)	
COCCOC(=O)C1=C(C)NC(=O)NC1c1ccc(Cl)cc1 (stereo not given)	-8.4% (inactive)	
CC1CCN(C(=O)COC(=O)c2cc(S(=O)(=O)N3CCOCC3)ccc2Cl)CC1	-25.4% (inactive)	
Cc1cc(NS(=O)(=O)c2ccc(NC(=O)c3cccnc3)cc2)nc(C)n1	-9.45% (inactive)	
COCCCNC(=O)Cn1cc(C(=O)C2CC2)c2ccccc21	-8.41% (inactive)	
COC(=O)COc1ccc(C2NC(=O)NC(C)=C2C(=O)NCc2ccccc2)cc1OC (stereo not given)	7.11% (inactive)	
C#CCOCCOCCOCCNc1nc(N2CCN(C(=O)[C@H](CCCN=C(N)N)n3cc(C(N)[C@@H](C)CC)nn3)CC2)nc(N2CCN(C(=O)[C@H](CO)n3cc([C@@H](N)C(C)C)nn3)CC2)n1 (stereo not given in full)	-2.88% (inactive)	
Cn1nnnc1SCc1cc(=O)[nH]c2ccccc12	-28.9% (inactive)	
